The target of assay [1] is Bile acid receptor (Homo sapiens) (UniProt Q96RI1). In words: ATG_FXR_TRANS: Attagene TRANS-FACTORIAL HepG2 Assay for Farnesoid X Receptor (FXR) (AID 2282979).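 Also: hits raise reporter mRNA above DMSO so AC50 marks FXR activation.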 The following applies: HepG2 Attagene TRANS FXR-GAL4 reporter transcription. The procedure, abridged:
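Transient transfection of HepG2 with multiplexed GAL4-UAS reporter units; exogenous FXR-GAL4 chimera. Dose 24 h → TriZol RNA → oligo(dT) RT → PCR, 6-FAM primer extension, HpaI cut → CE. Gain vs DMSO.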

Assay [2] in a line: ATG_M_32_TRANS: Attagene TRANS-FACTORIAL HepG2 Assay for M32 Transcription Factor (Internal Marker) (AID 2282984).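 Also: transcript level of a background control reporter unit measured by RT-PCR and capillary electrophoresis.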 The following applies: HepG2 Attagene TRANS M32 internal marker reporter. The procedure, abridged: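 Cell-based TRANS-format assay in HepG2: exogenous chimeric GAL4 reporter units transiently expressed, compounds applied 24 h. Reporter mRNA detected by RT-PCR plus capillary electrophoresis; this readout is an internal background marker.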

Assay [3] has as its target Nuclear receptor subfamily 4 group A member 2 (Homo sapiens) (UniProt P43354). Put plainly: ATG_NURR1_TRANS: Attagene TRANS-FACTORIAL HepG2 Assay for human Nuclear Receptor Related Protein 1 (NURR1) (AID 2282985). Particulars: HepG2 Attagene TRANS reporter, mRNA readout. In short, it runs like this: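 Measures transcriptional activation by an exogenous NR-Gal4 chimera in transfected HepG2 liver cells. After 24 h, reporter RNA is reverse-transcribed, amplified and resolved by capillary electrophoresis; DMSO defines baseline.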

Assay [4] deals with Transcriptional activator Myb (Homo sapiens) (UniProt P10242). In words: ATG_Myb_CIS: Attagene CIS-FACTORIAL HepG2 Assay for human Myeloblastosis (Myb) Proto-Oncogene Transcription Factor (AID 2282986; active = hit-call score of the fitted dose curve at least 0.9, where 1 is the maximum; inactive = score below 0.9). The following applies: HepG2 Attagene CIS-FACTORIAL Myb reporter transcription; actives raise or lower the signal. The procedure, abridged:
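Transiently transfected HepG2 cells, treated 24 h. Reporter mRNA quantified by RT-PCR/capillary electrophoresis; bidirectional fit relative to DMSO.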

Assay [5] deals with Nuclear respiratory factor 1 (Homo sapiens) (UniProt Q16656). In words: ATG_NRF1_CIS: Attagene CIS-FACTORIAL HepG2 Assay for human Nuclear Respiratory Factor 1 (NRF1) Orphan Gene (AID 2282987; active = hit-call score of the fitted dose curve at least 0.9, where 1 is the maximum; inactive = score below 0.9). Particulars: HepG2 NRF1 cis-element reporter, Attagene multiplex; actives raise or lower the signal. The procedure, abridged:
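Cells (HepG2, transient MRTU transfection) are exposed to compound for 24 h, then RNA isolated and reporter mRNA amplified and fluorescently labelled. Fragments are separated by capillary electrophoresis; signal change is fitted bidirectionally relative to DMSO.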

For assay [6], the target named is Hepatocyte nuclear factor 4-alpha (Homo sapiens) (UniProt P41235). Put plainly: ATG_HNF4a_TRANS: Attagene TRANS-FACTORIAL HepG2 Assay for human Hepatocyte Nuclear Factor 4 alpha (HNF4a) (AID 2282982). Particulars: HepG2 HNF4a transactivation reporter, mRNA readout. In short, it runs like this: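 Multiplexed reporter assay: transfected HepG2, 24 h exposure, total RNA → oligo(dT) RT → PCR → 6-FAM extension → HpaI digest → CE fluorescence. DMSO = negative control.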

A short description of assay [7]: ATG_M_06_TRANS: Attagene TRANS-FACTORIAL HepG2 Assay for M06 Transcription Factor (Internal Marker) (AID 2282983).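 As to AC50: potency for rise in reporter mRNA above DMSO baseline.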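 As to outcome: reporter transcript level by RT-PCR then capillary electrophoresis fluorescence.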 Particulars: HepG2 Attagene TRANS M06 internal marker reporter. The procedure, abridged: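 Background control endpoint: reporter mRNA from transiently transfected HepG2 after 24 h dosing, detected by RT-PCR with capillary electrophoresis fluorescence. Analysed for gain versus DMSO.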

In assay [8] the target is Oxysterols receptor LXR-beta (Homo sapiens) (UniProt P55055). Put plainly: ATG_LXRb_TRANS: Attagene TRANS-FACTORIAL HepG2 Assay for human Liver X Receptor beta (LXRb) (AID 2282981). The following applies: HepG2 Attagene TRANS GAL4-LXRb reporter, mRNA. In short, it runs like this: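 After 24 h of chemical treatment, transfected HepG2 cells yield total RNA; reporter cDNA is PCR-amplified, FAM-labelled, HpaI-cut and run on capillary electrophoresis. Signal reflects chimeric LXRb-Gal4 activity on GAL4-UAS reporters.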

The target in assay [9] is Oxysterols receptor LXR-alpha (Homo sapiens) (UniProt Q13133). In words: ATG_LXRa_TRANS: Attagene TRANS-FACTORIAL HepG2 Assay for human Liver X Receptor alpha (LXRa) (AID 2282980). Particulars: HepG2 Attagene TRANS reporter, LXRa transactivation. In short, it runs like this: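 Transfect HepG2 with GAL4-UAS multiplex reporter constructs (TRANS format, chimeric receptor-GAL4); treat 24 h; extract RNA, reverse-transcribe, PCR-amplify, FAM-label, HpaI-digest; resolve fragments by capillary electrophoresis. Upward response vs DMSO.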

The record followed here is PubChem BioAssay (EPA / NIEHS).

“And” between values parts separate entries of the source, which are not always exact repeats. Equal values may be shown once. Records with an inconclusive call do not appear. Some structures have more than one record in an assay (separate samples or runs), and their calls can disagree. The source made the active and inactive calls. The calls were made as follows, unless noted: active = hit-call score of the fitted dose curve at least 0.9, where 1 is the maximum; inconclusive = response in the unintended direction; inactive = score below 0.9.

Transcriptional activator Myb (Homo sapiens), sequence (P10242 whole entry, looked up): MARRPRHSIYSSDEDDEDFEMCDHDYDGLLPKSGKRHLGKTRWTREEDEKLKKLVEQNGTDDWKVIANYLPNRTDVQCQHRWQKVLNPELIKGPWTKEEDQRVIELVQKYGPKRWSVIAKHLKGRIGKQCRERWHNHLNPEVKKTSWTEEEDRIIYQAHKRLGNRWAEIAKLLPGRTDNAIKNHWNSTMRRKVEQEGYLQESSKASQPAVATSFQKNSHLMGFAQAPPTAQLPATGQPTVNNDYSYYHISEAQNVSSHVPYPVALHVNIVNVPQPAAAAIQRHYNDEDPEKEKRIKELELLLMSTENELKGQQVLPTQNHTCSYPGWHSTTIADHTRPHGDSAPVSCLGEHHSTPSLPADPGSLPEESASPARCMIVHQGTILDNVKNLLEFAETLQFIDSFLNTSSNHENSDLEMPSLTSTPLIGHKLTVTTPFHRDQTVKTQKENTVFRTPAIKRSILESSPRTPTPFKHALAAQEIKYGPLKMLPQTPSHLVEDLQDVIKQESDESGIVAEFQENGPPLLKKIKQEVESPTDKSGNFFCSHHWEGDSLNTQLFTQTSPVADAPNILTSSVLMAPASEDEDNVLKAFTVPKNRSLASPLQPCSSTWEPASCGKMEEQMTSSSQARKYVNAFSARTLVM
Oxysterols receptor LXR-beta (Homo sapiens), sequence (P55055 whole entry, looked up, the tested form may be a part): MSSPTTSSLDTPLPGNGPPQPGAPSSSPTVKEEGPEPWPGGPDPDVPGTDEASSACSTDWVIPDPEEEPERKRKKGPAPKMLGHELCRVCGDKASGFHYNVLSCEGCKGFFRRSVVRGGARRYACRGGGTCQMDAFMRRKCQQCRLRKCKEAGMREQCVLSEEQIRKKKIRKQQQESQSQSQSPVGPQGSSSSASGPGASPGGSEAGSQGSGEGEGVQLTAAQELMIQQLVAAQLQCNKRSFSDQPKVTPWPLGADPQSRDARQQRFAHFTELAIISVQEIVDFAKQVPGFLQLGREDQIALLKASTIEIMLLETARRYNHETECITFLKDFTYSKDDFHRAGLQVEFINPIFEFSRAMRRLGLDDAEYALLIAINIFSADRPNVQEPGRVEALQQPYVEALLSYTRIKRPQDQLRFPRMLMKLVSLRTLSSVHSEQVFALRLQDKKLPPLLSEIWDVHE
Nuclear receptor subfamily 4 group A member 2 (Homo sapiens), sequence (P43354 whole entry, looked up, the tested form may be a part): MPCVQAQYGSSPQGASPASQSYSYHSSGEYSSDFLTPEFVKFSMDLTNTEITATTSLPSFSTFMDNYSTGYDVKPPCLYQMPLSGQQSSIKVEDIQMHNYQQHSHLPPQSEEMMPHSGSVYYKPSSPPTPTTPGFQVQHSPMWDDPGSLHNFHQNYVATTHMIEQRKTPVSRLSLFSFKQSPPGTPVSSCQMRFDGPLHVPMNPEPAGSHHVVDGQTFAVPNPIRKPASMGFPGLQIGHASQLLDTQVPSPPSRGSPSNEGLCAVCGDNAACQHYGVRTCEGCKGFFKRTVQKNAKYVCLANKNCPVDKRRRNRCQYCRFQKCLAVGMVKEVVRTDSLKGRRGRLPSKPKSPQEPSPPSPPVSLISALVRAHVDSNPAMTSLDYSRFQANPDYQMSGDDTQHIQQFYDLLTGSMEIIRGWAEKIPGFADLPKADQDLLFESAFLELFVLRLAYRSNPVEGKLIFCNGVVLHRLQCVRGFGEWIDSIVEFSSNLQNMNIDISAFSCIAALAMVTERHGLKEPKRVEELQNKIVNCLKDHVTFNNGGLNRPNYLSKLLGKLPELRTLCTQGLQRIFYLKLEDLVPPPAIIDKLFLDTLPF
Bile acid receptor (Homo sapiens), sequence (Q96RI1 whole entry, looked up, the tested form may be a part): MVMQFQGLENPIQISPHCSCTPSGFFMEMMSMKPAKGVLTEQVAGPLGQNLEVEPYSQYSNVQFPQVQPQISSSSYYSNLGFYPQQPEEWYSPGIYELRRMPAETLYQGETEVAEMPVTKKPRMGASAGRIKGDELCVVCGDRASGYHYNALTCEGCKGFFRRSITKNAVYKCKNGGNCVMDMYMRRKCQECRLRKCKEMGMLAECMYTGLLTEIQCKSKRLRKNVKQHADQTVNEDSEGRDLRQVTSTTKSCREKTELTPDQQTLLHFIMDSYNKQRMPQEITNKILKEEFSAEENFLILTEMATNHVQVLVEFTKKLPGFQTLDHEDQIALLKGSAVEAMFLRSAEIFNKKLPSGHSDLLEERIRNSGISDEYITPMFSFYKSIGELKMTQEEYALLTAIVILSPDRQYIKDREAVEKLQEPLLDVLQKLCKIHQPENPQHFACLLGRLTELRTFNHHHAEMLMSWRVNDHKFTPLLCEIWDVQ
Oxysterols receptor LXR-alpha (Homo sapiens), sequence (Q13133 whole entry, looked up, the tested form may be a part): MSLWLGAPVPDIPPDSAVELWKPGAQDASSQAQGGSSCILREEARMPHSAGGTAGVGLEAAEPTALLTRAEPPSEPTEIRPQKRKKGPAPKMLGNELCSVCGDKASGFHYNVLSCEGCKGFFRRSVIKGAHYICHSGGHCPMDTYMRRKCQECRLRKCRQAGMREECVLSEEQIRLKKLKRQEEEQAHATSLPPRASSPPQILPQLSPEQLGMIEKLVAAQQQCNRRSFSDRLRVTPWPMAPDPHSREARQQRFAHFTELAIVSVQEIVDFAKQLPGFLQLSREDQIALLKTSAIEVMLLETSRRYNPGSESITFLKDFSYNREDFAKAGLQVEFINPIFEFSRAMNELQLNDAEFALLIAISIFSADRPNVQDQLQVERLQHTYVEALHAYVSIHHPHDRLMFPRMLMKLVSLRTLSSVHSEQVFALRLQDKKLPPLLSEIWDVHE
Nuclear respiratory factor 1 (Homo sapiens), sequence (Q16656 whole entry, looked up, the tested form may be a part): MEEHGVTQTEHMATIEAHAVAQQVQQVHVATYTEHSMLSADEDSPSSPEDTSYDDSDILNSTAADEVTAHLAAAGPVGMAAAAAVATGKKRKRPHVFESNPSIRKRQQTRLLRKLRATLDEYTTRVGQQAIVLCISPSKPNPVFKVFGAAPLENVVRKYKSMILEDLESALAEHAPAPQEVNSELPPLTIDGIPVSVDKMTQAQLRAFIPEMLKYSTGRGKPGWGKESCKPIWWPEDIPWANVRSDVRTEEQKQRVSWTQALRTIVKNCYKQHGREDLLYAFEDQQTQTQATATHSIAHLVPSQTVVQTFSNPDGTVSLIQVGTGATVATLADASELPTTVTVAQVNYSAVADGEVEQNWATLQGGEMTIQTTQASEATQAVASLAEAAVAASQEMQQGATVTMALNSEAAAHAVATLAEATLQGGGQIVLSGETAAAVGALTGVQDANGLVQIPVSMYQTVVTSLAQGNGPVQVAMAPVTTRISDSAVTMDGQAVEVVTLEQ
Hepatocyte nuclear factor 4-alpha (Homo sapiens), sequence (P41235 whole entry, looked up): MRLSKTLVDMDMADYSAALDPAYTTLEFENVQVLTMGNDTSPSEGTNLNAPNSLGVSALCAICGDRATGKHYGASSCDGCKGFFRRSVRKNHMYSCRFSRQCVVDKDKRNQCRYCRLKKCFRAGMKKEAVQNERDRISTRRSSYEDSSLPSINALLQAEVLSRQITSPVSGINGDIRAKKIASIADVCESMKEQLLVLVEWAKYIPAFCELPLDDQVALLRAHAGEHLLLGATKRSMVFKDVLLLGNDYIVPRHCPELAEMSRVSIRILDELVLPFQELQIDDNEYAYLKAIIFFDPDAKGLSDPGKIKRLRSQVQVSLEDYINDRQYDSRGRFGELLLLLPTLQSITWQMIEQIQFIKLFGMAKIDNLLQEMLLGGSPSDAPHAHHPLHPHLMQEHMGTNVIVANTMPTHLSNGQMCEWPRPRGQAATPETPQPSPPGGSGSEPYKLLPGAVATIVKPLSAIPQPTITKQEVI

Take `O=C1OC(=O)c2cc(-c3ccc4c(c3)C(=O)OC4=O)ccc21`: the call in assay [1], in [2], in assay [3], in [4] and in [5] was inactive.

`O=P(O)(O)CCC(F)(F)C(F)(F)C(F)(F)C(F)(F)C(F)(F)C(F)(F)F`: the outcome in assay [1], in assay [6], in assay [7], in assay [2], in assay [4] and in assay [5] was inactive.

With `CCCCCCCCC(C)=O`, the call in assay [1], in assay [8], in assay [4] and in [5] was inactive.

Regarding `Nc1ccc(O)c(C(=O)O)c1`, the outcome in assay [1], in [6], in assay [3], in assay [4] and in [5] was inactive.

On to `CCCCCCCCC1CCC(=O)O1` (stereo not given), for which the call in assay [1], in assay [7], in [4] and in assay [5] was inactive.

With `Clc1ccc(Nc2nnc(Cc3ccncc3)c3ccccc23)cc1`, the result in [1], in assay [6], in [2], in [4] and in [5] was inactive.

Consider `CCCCc1ccc2ccccc2c1S(=O)(=O)O`, for which the outcome in assay [1], in [7], in assay [4] and in [5] was inactive.

With `CCc1cccc(CC)c1N(COC)C(=O)CS(=O)(=O)O`, the outcome in assay [1], in [2], in assay [4] and in assay [5] was inactive.

Turning to `FC(F)=C(F)C(F)(F)C(F)(F)C(F)(F)C(F)F`, the outcome in assay [1], in assay [2], in [4] and in [5] was inactive.

Regarding `C=CC(=O)OCCN(CC)CC`, the result in assay [1], in assay [8], in [3], in assay [4] and in assay [5] was inactive.

As for `O=C(O)c1cccc(C(=O)O)n1`, the result in assay [1], in [7], in assay [2], in [3], in assay [4] and in [5] was inactive.

With `c1ccc2c(c1)CCC2`, the molecule was classed as inactive in [1], in [8], in assay [4] and in [5].

As for `O=C(c1ccccc1)c1ccccc1`, the molecule was classed as inactive in [1], in assay [8], in assay [2] and in assay [4].

Turning to `O=C(NO)c1ccccc1`, the call in assay [1], in [6], in assay [7], in assay [2], in assay [4] and in [5] was inactive.

Turning to `C=CCOCC(CO)(CO)CO`, the molecule was classed as inactive in [1], in [6], in assay [7], in assay [2], in assay [4] and in [5].

`CCO[Si](C)(C)OCC`: the call in [8], in assay [6], in [2], in assay [3], in [4] and in assay [5] was inactive.

For `CCCCCCCCCCCC[N+](C)(C)CCCCCCCCCCCC`, the outcome in assay [8], in assay [7], in assay [3], in assay [4] and in assay [5] was inactive. Also, the AC50 in assay [6] was 58.1 µM (active).

With `Cc1ccc(S(=O)(=O)O)cc1`, the result in assay [9], in [6], in [7], in assay [2], in [3] and in assay [4] was inactive. Moreover, the call in assay [5] was inactive.

Consider `Cc1ccc(N=Nc2c(O)ccc3ccccc23)c(C)c1`, for which the molecule was called inactive in assay [9], in [8], in assay [6], in assay [7], in [3] and in [4]. For the same molecule, in assay [5], the call was inactive.

Regarding `COc1ccc(C#N)cc1`, the result in assay [8], in [6], in assay [7], in assay [2], in [4] and in [5] was inactive.

Regarding `CCCCCCCCCCCC(=O)O`, the result in assay [9], in assay [8], in [7], in [2], in assay [4] and in [5] was inactive.

`CCOCCOCC`: the result in [9], in assay [8], in assay [7], in [2], in [3] and in [4] was inactive. Further, the molecule was called inactive in [5].

`O=C1NS(=O)(=O)c2ccccc21`: the result in [9], in [8], in [6], in assay [2], in [3] and in assay [4] was inactive. Besides, the molecule was classed as inactive in [5].

For the molecule `NS(=O)(=O)O`, the molecule was classed as inactive in assay [8], in [6], in assay [2], in assay [4] and in assay [5].

Regarding `C=C(c1ccc(C(=O)O)cc1)c1cc2c(cc1C)C(C)(C)CCC2(C)C`, the molecule was called inactive in assay [9], in assay [8], in assay [7], in assay [2], in assay [4] and in assay [5]. In assay [4], the AC50 was 31 µM (active).

As for `NC(=NCCCCCCN=C(N)/N=C(\N)Nc1ccc(Cl)cc1)/N=C(\N)Nc1ccc(Cl)cc1`, the concentration at half-maximal activity (AC50) in [8] was 24.1 µM (active); in [7] it was 23.3 µM (active); in [4], 18.3 µM (active) and 48.2 µM (active); in [5] it was 7.2 µM (active) and 38.6 µM (active). Further, the call in [8], in [7], in assay [3], in [4] and in assay [5] was inactive.

On to `COCC1CCC(CO)CC1` (stereo not given), for which the molecule was classed as inactive in assay [9], in assay [8], in assay [7], in assay [4] and in [5].

Consider `C[C@]12CC[C@@H]3c4ccc(O)cc4CC[C@H]3[C@@H]1CC[C@@H]2OC(=O)CCC1CCCC1`, for which the molecule was called inactive in assay [9], in [8], in assay [7], in [4] and in assay [5].

By AC50 is commonly meant the concentration giving half of the maximal activity seen.
